Among all 310,000 compounds or so, about 14,000 (4.5%) showed an effect of 50% or more. Effects have a minus sign here. Shown is part of a subset that was picked to be rich in strong results.
Biological target: human ether-à-go-go-related gene (hERG) potassium channel (human, UniProt Q12809)
Assay: primary screen, population patch clamp on CHO cells stably expressing hERG; higher = less effect of the substance
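Note: peak tail current of the secondary pulse compared with the same well before compound.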

Chain of human ether-à-go-go-related gene (hERG) potassium channel (Q12809 whole entry, looked up): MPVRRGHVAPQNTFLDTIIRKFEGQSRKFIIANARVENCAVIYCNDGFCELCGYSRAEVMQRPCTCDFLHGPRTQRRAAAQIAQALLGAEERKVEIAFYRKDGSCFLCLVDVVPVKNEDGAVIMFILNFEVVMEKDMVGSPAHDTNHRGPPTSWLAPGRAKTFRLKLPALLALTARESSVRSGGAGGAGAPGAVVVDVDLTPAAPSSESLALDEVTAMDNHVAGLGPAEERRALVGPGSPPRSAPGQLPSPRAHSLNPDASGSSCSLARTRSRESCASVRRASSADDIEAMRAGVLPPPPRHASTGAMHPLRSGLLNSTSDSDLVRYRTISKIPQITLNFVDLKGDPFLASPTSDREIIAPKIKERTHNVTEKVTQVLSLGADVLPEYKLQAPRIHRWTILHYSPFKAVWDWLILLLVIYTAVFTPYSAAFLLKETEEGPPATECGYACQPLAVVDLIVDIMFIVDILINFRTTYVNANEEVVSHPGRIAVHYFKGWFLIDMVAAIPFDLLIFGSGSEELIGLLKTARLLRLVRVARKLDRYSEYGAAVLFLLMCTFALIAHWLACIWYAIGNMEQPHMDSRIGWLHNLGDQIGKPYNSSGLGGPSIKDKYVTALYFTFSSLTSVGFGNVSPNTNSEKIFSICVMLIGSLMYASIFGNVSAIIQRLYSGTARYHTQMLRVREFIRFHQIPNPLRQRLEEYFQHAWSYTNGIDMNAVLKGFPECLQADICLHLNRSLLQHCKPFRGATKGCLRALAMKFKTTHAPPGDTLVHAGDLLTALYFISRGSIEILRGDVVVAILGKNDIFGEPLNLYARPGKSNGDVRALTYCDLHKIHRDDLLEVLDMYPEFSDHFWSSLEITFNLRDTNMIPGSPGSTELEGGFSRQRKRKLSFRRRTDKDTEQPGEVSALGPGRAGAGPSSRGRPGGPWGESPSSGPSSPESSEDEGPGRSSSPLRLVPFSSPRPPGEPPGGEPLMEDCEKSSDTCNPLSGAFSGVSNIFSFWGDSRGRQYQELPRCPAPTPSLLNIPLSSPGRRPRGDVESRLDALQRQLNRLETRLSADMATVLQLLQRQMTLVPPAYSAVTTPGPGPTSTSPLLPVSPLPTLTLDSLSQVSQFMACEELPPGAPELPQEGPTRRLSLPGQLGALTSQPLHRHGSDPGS

Row | Compound | hERG current change (%, negative = inhibition) at 10uM [%]
1 | O=C(Cc1ccc(-c2ccccc2)cc1)Nc1ccccc1 | 19.1
2 | O=C(c1noc2c1CCCC2)N1CCCC(N2CCN(c3ccccc3F)CC2)C1 (stereo not shown) | -28
3 | CC(Sc1nnc(-c2cccs2)n1-c1ccccc1)C(=O)NCc1ccc2c(c1)OCO2 (stereo not shown) | -74.8
4 | COc1cccc(CSc2nc3nc(C)cc(C)n3n2)c1 | -4.72
5 | O=C(/C=N/O)Nc1ccccc1C(=O)O | -13.7
6 | O=C1c2ccccc2CN1CCSC(=S)N1CCOCC1 | -8.59
7 | O=C(c1ccc2c(c1)OCCO2)C1CCN(C(=O)c2ccc(F)c(F)c2)CC1 | -15.7
8 | Cc1nc(SCCOc2ccccc2F)[nH]c(=O)c1Cc1ccccc1 | 46.9
9 | COc1cc(OC)cc(C(=O)Nc2cccc(-c3ccc(N4CCOCC4)nn3)c2)c1 | 14.5
10 | CSc1ncccc1C(=O)Nc1nccs1 | -22.8
11 | CC(CN1CCOCC1)OC(=O)/C=C/c1ccccc1.Cl (stereo not shown) | 10.1
12 | COc1cc2c(cc1OC)C1=C(C#N)CCC(=O)N1CC2 | 5.55
13 | Cc1c(CCOC(=O)CC23CC4CC(CC(C4)C2)C3)sc[n+]1CC(=O)c1ccc(Br)cc1.[Br-] | -75.1
14 | Cc1c(Cl)c([N+](=O)[O-])nn1CC(=O)Nc1ccc2c(c1)OCO2 | 18.4
15 | O=C(N1CCCCC1)N1CCN(S(=O)(=O)c2ccccc2)CC1 | 10.4
16 | Cc1[nH]c(-c2ccc(F)cc2)cc1C(=O)N1CCN(c2ccccc2F)CC1 | -70.3
17 | COC(=O)c1[nH]c2ccc(Cl)cc2c1NC(=O)CN1CCC(C(N)=O)CC1 | -2.26
18 | COc1ccccc1NS(=O)(=O)c1ccc2c(c1)NC(=O)CC(=O)N2 | 14.5
19 | CSc1cccc(CN2CCN(Cc3ccc(F)c(F)c3)C(CCO)C2)c1 (stereo not shown) | -69.5
20 | COc1cc(/C=N/NC(=O)c2ccoc2C)ccc1OCCN1CCCCC1 | -31.6
21 | Nn1c(SCc2cccc(F)c2)nnc1-c1cccnc1 | 9.33
22 | O=C(Nc1ccccc1N1CCN(C(=O)c2ccc(Cl)cc2)CC1)c1cccnc1 | -73.2

Row | Compound | hERG current change (%, negative = inhibition) at 10uM [%]
23 | Cc1onc(-c2c(F)cccc2Cl)c1C(=O)Nc1cccc2nsnc12 | -20.6
24 | CCNc1c2c(nc3ccccc13)CC(C)(C)CC2=O.O=C(O)C(=O)O | -69.9
25 | CCN(CC(=O)NC(=O)Nc1ccccc1F)Cc1ccccc1 | 12.4
26 | Cc1ccc(CSc2nnc3ccc(-c4ccncc4)nn23)cc1 | -42.4
27 | COc1ccc(CNc2ncc(-c3ccc(F)cc3)n2C)cc1OC.O=C(O)C(=O)O | -65.2
28 | CCc1ccc(C2CC(c3ccc(Cl)cc3)n3nc(N)nc3N2)cc1 (stereo not shown) | -10.3
29 | O=C(c1ccc(F)cc1)N1CCN(S(=O)(=O)c2ccc(Br)cc2)CC1 | -5.63
30 | O=S(=O)(c1ccc(Br)c2ccccc12)N1CCOCC1 | -11.8
31 | O=C(NCCc1ccccc1)C1CCCN(c2ncnc3c2nc2n3CCCCC2)C1 (stereo not shown) | -59.9
32 | COC(=O)CN1CCN(C(=O)c2ccco2)CC1 | 10
33 | COCCN(C(=S)Nc1cc(C)ccc1C)C(C)c1cccnc1 (stereo not shown) | -25.4
34 | CCOc1ccc(S(=O)(=O)N2CCCCC2)cc1NS(=O)(=O)c1cccs1 | 4.67
35 | Cl.N=c1sccn1CC(=O)Nc1cccc(S(N)(=O)=O)c1 | 12.5
36 | N/C(Cc1ccc([N+](=O)[O-])cc1)=N\OC(=O)c1ccc(Br)cc1 | -41.5
37 | CCOc1ccc(CC(=O)OCc2cc(=O)n3cc(Br)ccc3n2)cc1 | -6.01
38 | CCc1ccc(NC(=O)c2ccc(C3SCC(=O)N3CCc3ccccc3)cc2)cc1 (stereo not shown) | 6.22
39 | O=C(COc1ccc(S(=O)(=O)NC2CCCCC2)cc1)NC1CCCC1 | -8.19
40 | CN1C(C(=O)NCc2cccc(Br)c2)CC2Cn3c(nc4cc5ccccc5cc43)C21 (stereo not shown) | -62
41 | Cc1cnc(C(=O)OCC(=O)N2CCN(C(=O)c3ccco3)CC2)cn1 | -8.85
42 | Nc1c(C(=O)NCCN2CCOCC2)c2nc3ccccc3nc2n1Cc1ccco1 | -68.8
43 | COCCNc1ccc([N+](=O)[O-])cc1C(=O)Nc1cccc(C)n1 | -62.7

Reference: article PMC4336329 (PLoS ONE, 2015)
